Assay results: PubChem BioAssay AID493030 (The Scripps Research Institute Molecular Screening Center, 2011)
Out of some 2,300 compounds screened, about 1,500 (65%) were called active. The set was probably picked from earlier hits. The list is a sample of the results. A number with no mark means an inactive call.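 How the source made its calls: active means mean inhibition over three repeats above a set limit taken from the earlier primary screen (cut at about 30% in these data); inactive means the rest.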

Each compound was assayed against Platelet-activating factor acetylhydrolase 2, cytoplasmic (Homo sapiens) (UniProt Q99487) (assay: PAFAH2 enzyme inhibitors, confirmation, biochemical, fluorescence polarization, human (AID 493030;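 further: inhibitor blocks binding of rhodamine activity probe so polarization falls; 0% = enzyme with DMSO and 100% = wells lacking PAFAH2 protein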)). Details: recombinant PAFAH2, FP-rhodamine activity probe, at 3.39 µM, active compounds read high.

SMILES | inhibition
Cc1ccc(-c2nc3c(cnn3-c3ccccc3)c(=O)o2)cc1 | 44% (active)
O=C(COC(=O)c1ccc2ncsc2c1)Nc1ccc(Cl)cc1 | 76.2% (active)
C=CCOc1ccc(/C=C/C(=O)OCC(=O)NC2CCCCCC2)cc1 | 77.1% (active)
CC1=NN(c2ccc(Cl)c(C(=O)O)c2)C(=O)/C1=C/c1ccc(-c2ccccc2[N+](=O)[O-])o1 | 27.5%
CC(=O)Oc1ccc(-c2nc3c(C)cccc3c(=O)o2)cc1 | 23.6%
O=C(COC(=O)c1ccc([N+](=O)[O-])o1)NC12CC3CC(CC(C3)C1)C2 | 46.4% (active)
CCC(C)(C)c1ccc(Oc2ccc(NC(=O)COC(=O)C3=COCCO3)cc2)cc1 | 61.5% (active)
Clc1ccccc1CSc1nnc(-c2ccco2)c(-c2ccco2)n1 | 16.4%
CCOC(=O)CCCN1CC(O)=C(c2nc3ccccc3s2)C1=N | 28.1%
COc1ccc(C(=O)ON=C2c3ccccc3-c3ccccc32)cc1OC | 68.7% (active)
O=C(Cc1ccc(S(=O)(=O)N2CCOCC2)s1)NCCOc1ccccc1F | 30.5% (active)
C/C=C/C=C/C(=O)OCC(=O)Nc1ccc(Cl)cc1 | 82.9% (active)
Nc1ccc(C(=O)OCC(=O)NC2CCCc3ccccc32)cc1[N+](=O)[O-] (centres undefined) | 52.2% (active)
Cn1cccc1C(=O)OCC(=O)c1ccc(Br)s1 | 21%
O=C(COC(=O)/C=C/c1ccc(OC(F)F)cc1)NC1CCCCC1 | 62.1% (active)
O=c1oc(/C=C/c2ccccc2)nc2ccccc12 | 79.7% (active)
CC(C)COC(=O)n1c(=O)oc2ccc(S(=O)(=O)N3CCCCC3)cc21 | 69.2% (active)
CC(C)c1ccc(NC(=O)COC(=O)c2ccc(CN3CCCC3=O)cc2)cc1 | 66.8% (active)
Cc1cc(C(=O)OCC(=O)Nc2ccc(F)c(F)c2)c(C)o1 | 74.4% (active)
COc1ccc(S(=O)(=O)N2CCOCC2)cc1NC(=O)CC1CC2CCC1C2 (centres undefined) | 60.8% (active)
O=C(Nc1nnc(SCc2c(Cl)cccc2Cl)s1)C1CCCO1 (centres undefined) | 24%
O=c1[nH]n(-c2ccc([N+](=O)[O-])cc2)c(=O)c2ccccc12 | 32.6% (active)
O=C(NNC(=O)c1ccccc1O)c1ccccc1O | 20.3%
O=C(COC(=O)/C=C/c1ccc(S(=O)(=O)N2CCCCCC2)cc1)NCc1ccccc1Cl | 24.4%
Cc1cc(NC(=O)COC(=O)/C=C/c2ccc(C)o2)no1 | 14.1%
COc1ccc(S(=O)(=O)N2CCOCC2)cc1NC(=O)Cc1coc2cc(C)ccc12 | 46.8% (active)
O=C(COC(=O)c1ccc2c(c1)OCCO2)NCc1ccccc1 | 45.8% (active)
Cc1ccc(/C=C/C(=O)OCC(=O)NCc2ccc(Cl)cc2)o1 | 42.2% (active)
COc1ccc(C(=O)OCC(=O)Nc2cccc(C(C)=O)c2)cc1OC | 79% (active)
